Experiment [1] relates to PRMT1 (protein arginine N-methyltransferase 1). The experiment in a line: small molecules binding arginine methyltransferase PRMT1 – biochemical, small-molecule microarray, 635 nm fluorescence, primary screen (AID 1088).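 Also: binding of Prmt1 protein to compounds spotted on small-molecule microarray slides.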 The following applies: higher = more signal.
The nature of experiment [2]: growth effects on S. cerevisiae YJM789 – YJM789 clinical isolate, OD600, 24 h, basal, primary screen (AID 1089).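 Also: growth of clinical yeast isolate S. cerevisiae YJM 789 seeded 1000 cells per well; test concentration not given here.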 The settings on record: higher = more signal, called active from +8 up or from −8 down.
Experiment [3] is described as follows: S. pombe growth modifiers, basal conditions – strain 972, OD600, 24 h, no modulator, primary screen (AID 1090).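 Also: basal condition with compound alone and no growth modifier present; test concentration not given here.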 The settings on record: S. pombe 972 growth, higher = more signal, called active from +8 up or from −8 down.
The nature of experiment [4]: budding yeast growth modifiers under rapamycin – strain BY4716, OD600, 96 h, primary screen (AID 1091). Also: test concentration not given here. The settings on record: S. cerevisiae BY4716 + rapamycin, higher = more signal, called active from +8 up or from −8 down.
The target of experiment [5] is Torsin-1A-interacting protein 2 (Homo sapiens) (UniProt Q8NFQ8). Description: small molecules binding lysate-expressed LULL1 – cell lysate, human LULL1 lysate, 635/667 nm fluorescence, primary screen (AID 1092).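 Also: probe is lysate of COS7 cells overexpressing human LULL1; score merges per-feature 667 nm fluorescence with signal-to-noise.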 The settings on record: small-molecule microarray, hLULL1 lysate binding, 635 nm fluorescence; higher = more signal.
The nature of experiment [6]: optical density change of DRC41 E. coli – strain DRC41, OD650, 24 h, E. coli filamentation project, primary screen (AID 1093).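 Also: MC1000 strain lacking acrAB efflux and sulA so SOS filamentation is blocked; test concentration not given here.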 The following applies: E. coli DRC41 growth, higher = more signal, called active from +8 up or from −8 down.
Experiment [7] can be described thus: probe aLefty2 binding to arrayed compounds – biochemical, biotinylated probe, 635/667 nm fluorescence, primary screen (AID 1094).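 Also: score merges spot fluorescence near 667 nm with spot signal-to-noise ratio.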 The settings on record: small-molecule microarray, higher = more signal.
Experiment [8] deals with Noggin (protein binding on small-molecule microarray). The experiment in a line: small molecules binding Noggin protein – biochemical, 635/667 nm fluorescence, primary screen (AID 1095).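 Also: score merges 667 nm feature fluorescence with signal to noise over triplicate slides.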 The settings on record: 635 nm fluorescence, higher = more signal.
The target in experiment [9] is Neurogenic locus notch homolog protein 3 (Homo sapiens) (UniProt Q9UM47). Description: small molecules binding NOTCH3 protein – biochemical, 635/667 nm fluorescence, primary screen (AID 1096). The settings on record: small-molecule microarray, 635 nm fluorescence, higher = more signal.
Experiment [10] can be described thus: probe aEGFR binding to arrayed compounds – biochemical, biotinylated probe, 635/667 nm fluorescence, primary screen (AID 1097).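 Also: probe is a biotinylated anti-EGFR antibody binding compounds printed on slides; score combines fluorescence near 667 nm and signal to noise of each spot.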 The settings on record: small-molecule microarray, higher = more signal.

Structures are written as SMILES. Active and inactive are the calls of the source.

Neurogenic locus notch homolog protein 3 (Homo sapiens), sequence (Q9UM47 whole entry, looked up): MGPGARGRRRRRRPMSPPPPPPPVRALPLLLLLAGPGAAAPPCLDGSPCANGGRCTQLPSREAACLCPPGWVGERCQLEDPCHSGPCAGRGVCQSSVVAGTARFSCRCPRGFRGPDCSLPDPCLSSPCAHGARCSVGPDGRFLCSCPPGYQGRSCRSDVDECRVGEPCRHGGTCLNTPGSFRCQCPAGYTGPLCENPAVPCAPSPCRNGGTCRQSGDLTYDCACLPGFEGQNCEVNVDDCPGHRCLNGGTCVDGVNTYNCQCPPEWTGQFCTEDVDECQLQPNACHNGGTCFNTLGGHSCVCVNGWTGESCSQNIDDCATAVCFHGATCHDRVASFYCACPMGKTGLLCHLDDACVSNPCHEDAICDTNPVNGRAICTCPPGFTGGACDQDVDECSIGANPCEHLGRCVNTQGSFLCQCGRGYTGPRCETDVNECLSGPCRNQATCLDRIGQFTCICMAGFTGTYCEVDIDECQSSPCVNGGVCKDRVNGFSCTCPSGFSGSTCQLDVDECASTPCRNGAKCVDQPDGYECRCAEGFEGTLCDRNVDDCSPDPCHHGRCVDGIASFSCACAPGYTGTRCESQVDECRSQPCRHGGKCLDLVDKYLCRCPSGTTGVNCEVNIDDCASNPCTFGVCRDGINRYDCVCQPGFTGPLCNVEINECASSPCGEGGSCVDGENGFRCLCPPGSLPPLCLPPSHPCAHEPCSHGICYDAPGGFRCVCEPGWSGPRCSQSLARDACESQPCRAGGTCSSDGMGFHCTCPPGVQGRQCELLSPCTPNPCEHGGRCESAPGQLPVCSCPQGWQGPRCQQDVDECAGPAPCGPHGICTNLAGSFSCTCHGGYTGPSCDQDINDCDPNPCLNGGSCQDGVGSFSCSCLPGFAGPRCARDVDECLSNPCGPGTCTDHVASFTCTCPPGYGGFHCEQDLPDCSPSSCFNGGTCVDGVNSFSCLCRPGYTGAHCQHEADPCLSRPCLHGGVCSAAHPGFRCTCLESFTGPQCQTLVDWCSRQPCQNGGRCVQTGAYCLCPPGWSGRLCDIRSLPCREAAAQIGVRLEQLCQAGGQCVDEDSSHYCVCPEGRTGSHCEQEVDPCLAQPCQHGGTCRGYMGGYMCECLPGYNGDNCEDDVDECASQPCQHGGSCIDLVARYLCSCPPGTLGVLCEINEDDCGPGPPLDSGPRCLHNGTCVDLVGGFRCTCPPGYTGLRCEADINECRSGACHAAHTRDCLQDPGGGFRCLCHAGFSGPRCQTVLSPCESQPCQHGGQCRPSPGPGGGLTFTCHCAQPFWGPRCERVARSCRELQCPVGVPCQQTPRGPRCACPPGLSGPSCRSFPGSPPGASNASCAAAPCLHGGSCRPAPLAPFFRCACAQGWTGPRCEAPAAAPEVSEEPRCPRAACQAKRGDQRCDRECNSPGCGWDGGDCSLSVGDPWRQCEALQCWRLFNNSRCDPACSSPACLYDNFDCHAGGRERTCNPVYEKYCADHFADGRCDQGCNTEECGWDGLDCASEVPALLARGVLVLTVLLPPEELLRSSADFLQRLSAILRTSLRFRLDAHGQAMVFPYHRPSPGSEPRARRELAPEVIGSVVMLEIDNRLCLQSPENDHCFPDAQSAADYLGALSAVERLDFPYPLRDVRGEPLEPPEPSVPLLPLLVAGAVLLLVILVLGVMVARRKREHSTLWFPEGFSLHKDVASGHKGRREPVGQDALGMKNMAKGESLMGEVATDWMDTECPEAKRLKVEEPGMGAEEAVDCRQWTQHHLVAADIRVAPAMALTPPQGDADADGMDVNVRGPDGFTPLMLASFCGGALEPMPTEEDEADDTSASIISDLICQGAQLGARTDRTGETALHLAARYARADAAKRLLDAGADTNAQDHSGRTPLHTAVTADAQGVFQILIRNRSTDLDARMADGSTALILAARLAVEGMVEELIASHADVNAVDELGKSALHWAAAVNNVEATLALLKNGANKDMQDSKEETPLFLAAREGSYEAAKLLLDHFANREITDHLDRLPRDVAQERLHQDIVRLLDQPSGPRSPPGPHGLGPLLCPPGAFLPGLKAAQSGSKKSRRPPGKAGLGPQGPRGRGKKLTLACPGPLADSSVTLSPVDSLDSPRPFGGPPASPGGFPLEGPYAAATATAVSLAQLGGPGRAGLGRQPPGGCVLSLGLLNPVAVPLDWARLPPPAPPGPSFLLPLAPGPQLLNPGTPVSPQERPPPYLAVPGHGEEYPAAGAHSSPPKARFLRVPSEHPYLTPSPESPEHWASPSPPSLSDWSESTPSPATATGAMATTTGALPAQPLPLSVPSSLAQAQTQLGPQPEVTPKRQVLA
Torsin-1A-interacting protein 2 (Homo sapiens), sequence (Q8NFQ8 whole entry, looked up): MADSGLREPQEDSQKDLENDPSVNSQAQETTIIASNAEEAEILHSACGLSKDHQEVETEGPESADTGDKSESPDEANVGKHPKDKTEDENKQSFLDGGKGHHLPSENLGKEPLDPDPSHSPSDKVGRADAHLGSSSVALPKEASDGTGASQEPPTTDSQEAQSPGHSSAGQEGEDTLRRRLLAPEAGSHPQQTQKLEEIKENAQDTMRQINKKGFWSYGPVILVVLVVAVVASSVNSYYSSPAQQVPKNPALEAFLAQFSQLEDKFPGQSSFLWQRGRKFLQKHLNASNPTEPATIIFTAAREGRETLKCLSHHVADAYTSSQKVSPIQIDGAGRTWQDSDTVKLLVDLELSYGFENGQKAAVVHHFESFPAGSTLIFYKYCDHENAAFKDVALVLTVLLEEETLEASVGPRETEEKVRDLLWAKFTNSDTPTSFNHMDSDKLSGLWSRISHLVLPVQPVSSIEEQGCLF

On to `CO[C@H]1O[C@H](CO)[C@@H](OC(=O)Nc2cccc(F)c2)[C@H](OC(=O)Nc2ccc3c(c2)OCO3)[C@@H]1OC(=O)Nc1ccc2c(c1)OCO2`, for which the composite z-score in [1] is 1.53; in [5] it was 3.48; in [7], 0.126; in [8], 0.691; in experiment [9], 1.08; in experiment [10], -0.039. Besides, the z-score in experiment [2] is 1.79 (inactive); in experiment [3], 1.24 (inactive); in experiment [4] it was 7.48 (inactive); in experiment [6], -0.0741 (inactive).
Take `C=C(C(=O)CC[C@@H](OC(=O)c1ccccc1-c1ccccc1C(=O)O)c1ccc(CO)o1)C(C)C`: the composite z-score was 1.47 in [1]; 0.167 in experiment [5]; -0.19 in experiment [7]; 1.07 in experiment [8]; 1.07 in experiment [9]; -0.0947 in experiment [10]. Besides, the z-score in experiment [2] is -0.595 (inactive); in [3] it was -0.39 (inactive); in experiment [4] it was -0.881 (inactive); in [6], -0.249 (inactive).
Turning to `CC(C)(C)OC(=O)N1[C@@H](C=C(Br)Br)COC1(C)C`, the composite z-score is 0.656 in [1]; 0.546 in experiment [5]; -0.0815 in experiment [7]; 0.462 in [8]; 0.668 in experiment [9]; -0.0954 in experiment [10]. The z-score in experiment [2] was -2.93 (inactive); in experiment [3], -6.61 (inactive); in experiment [4], -1.27 (inactive); in experiment [6], 1.74 (inactive).
Take `COCCOC(=O)N1C(=O)[C@@]2(c3cc(C#CCNC(N)=O)ccc31)[C@H](C(N)=O)[C@H]1C(=O)O[C@H](c3ccccc3)[C@H](c3ccccc3)N1[C@@H]2c1ccc(O)cc1`: the composite z-score in experiment [1] is 0.46; in experiment [5], 0.634; in [7] it was 0.0362; in experiment [8], 0.173; in [9], -0.564; in [10], -0.0828. Also, the z-score in experiment [2] is 0.898 (inactive); in experiment [3] it was -0.173 (inactive); in [4], 0.449 (inactive); in [6] it was 1.19 (inactive).
As for `COC(=O)[C@@]1(Cc2ccc(F)cc2)[C@H]2c3cc(C(=O)N(C)C)n(Cc4cccc5ccccc45)c3C[C@H]2CN1C(=O)c1ccccc1`, the composite z-score was -0.72 in experiment [1]; 4.03 in experiment [5]; 0.323 in experiment [7]; -0.192 in [8]; -0.0287 in experiment [9]; 0.0776 in experiment [10]. Further, the z-score in [2] is 1.43 (inactive); in experiment [3], 1.54 (inactive); in experiment [4], 2.69 (inactive); in [6], -1.15 (inactive).
For `O=C1C2C=CC(C(O)C3CC=CCC3)N(Nc3ccc([N+](=O)[O-])cc3)C2C(=O)N1c1ccccc1` (stereo not given), the composite z-score in experiment [1] came out at 1.41; in experiment [5], 3.22; in experiment [7], 0.486; in experiment [8], 0.7; in experiment [9], 1.06; in experiment [10], 0.298. Besides, the z-score in experiment [2] was -1.09 (inactive); in experiment [3] it was 0.531 (inactive); in experiment [4] it was 2.22 (inactive); in experiment [6] it was 0.0043 (inactive).
Consider `C=CC[C@H](O)c1ccc(O)c(F)c1`, for which the composite z-score in experiment [1] is -0.255; in [5] it was -1.36; in [7], -0.103; in experiment [8], -0.529; in [9], -0.579; in experiment [10] it was -0.115. For the same compound, the z-score in experiment [2] was -0.63 (inactive); in [3] it was -0.722 (inactive); in experiment [4] it was -1.56 (inactive); in [6] it was -0.53 (inactive).
Regarding `CCCCCN1CC=CC23O[C@@H]4/C=C\CCCOC(=O)C4[C@H]2C(=O)N(CCCCCO)[C@@H]3C1=O` (stereo not given in full), the composite z-score was -0.409 in experiment [1]; -2.15 in experiment [5]; -0.159 in [7]; -0.636 in experiment [8]; -0.0581 in experiment [9]; -0.175 in [10]. For the same compound, the z-score is -0.557 (inactive) in [2], -0.383 (inactive) in [3], -1.39 (inactive) in [4] and 1.62 (inactive) in experiment [6].
As to `COCCOC(=O)N1C(=O)[C@@]2(c3cc(C#CCNC(N)=O)ccc31)[C@H](C(=O)N1CCN(c3ncccn3)CC1)[C@H]1C(=O)O[C@H](c3ccccc3)[C@H](c3ccccc3)N1[C@@H]2c1ccc(O)cc1`, the composite z-score is -0.479 in [1]; 1.37 in [5]; -0.547 in experiment [7]; -1.27 in [8]; -0.637 in experiment [9]; -0.384 in experiment [10]. The z-score was -0.357 (inactive) in [2], -0.562 (inactive) in [3], 0.0816 (inactive) in experiment [4] and -0.324 (inactive) in experiment [6].
`CN(C)CCCC[C@@H]1NC(=O)[C@H]2C[C@@H](C(=O)NCCCCCCNC(=O)CS)[C@@H](c3cccc(OCCO)c3)N2C1=O`: the composite z-score in experiment [1] was -0.174; in experiment [5], 0.935; in experiment [7], 0.0141; in [8], -0.0227; in experiment [9], -0.289; in [10], -0.146. The z-score in [2] is -0.522 (inactive); in [3] it was -0.221 (inactive); in experiment [4], -0.195 (inactive); in experiment [6], -0.12 (inactive).
Take `CC(C)C[C@@H]1NC(=O)[C@@H]2C[C@H](C(=O)NCCCCCCNC(=O)CS)[C@H](c3ccc(O)cc3)N2C1=O`: the composite z-score worked out at 1.53 in [1]; 2.93 in experiment [5]; 0.0277 in experiment [7]; 1.26 in experiment [8]; 1.11 in experiment [9]; 0.0886 in experiment [10]. Moreover, the z-score was 0.279 (inactive) in experiment [2], 0.101 (inactive) in [3], 0.971 (inactive) in [4] and 1.27 (inactive) in experiment [6].
For the compound `C=CC[C@@]1(C(=O)NCCCOC)N=C(c2ccc(OCCCO)cc2)O[C@@H]1c1ccccc1CN=[N+]=[N-]`, the composite z-score is 1.55 in [1]; 2.35 in experiment [5]; 0.258 in experiment [7]; 1.01 in experiment [8]; 1.12 in [9]; 0.0914 in experiment [10]. Moreover, the z-score in experiment [2] is -0.759 (inactive); in experiment [3] it was -0.0094 (inactive); in experiment [4], -0.966 (inactive); in [6], 1.1 (inactive).
As for `CS(=O)(=O)CCOC(=O)C1=CC(CCCO)=CC(C2CC2)N(Cc2sc3ccccc3c2Cl)C=C1C(=O)OCCS(C)(=O)=O` (stereo not given), the composite z-score in experiment [1] amounted to 1.13; in experiment [5], 3.09; in [7], 0.247; in [8], 0.482; in [9], 1.09; in [10], 0.0432. The z-score in experiment [2] is -0.853 (inactive); in [3], -5.1 (inactive); in experiment [4], -1.47 (inactive); in experiment [6], 0.189 (inactive).
For the compound `C=C(C)C1CN([C@H](CO)c2ccccc2)C(=O)/C1=C\c1ccccc1` (stereo not given in full), the composite z-score in [1] is 0.464; in [5] it was -0.302; in [7], -0.0931; in [8], 0.467; in experiment [9], 0.0584; in [10], -0.167. The z-score in [2] was -0.334 (inactive); in experiment [3], -3.2 (inactive); in experiment [4], -0.481 (inactive); in experiment [6], 1.82 (inactive).

The values above are taken from PubChem BioAssay.
